# Test system: Sam68 (KHDRBS1)
# Experiment: compounds binding KHDRBS1 protein – biochemical, small-molecule microarray, 635 nm fluorescence, primary screen (AID 1125);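 also: score merges 667 nm channel intensity with signal to noise over triplicate slides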
# Details: higher = more signal
row,SMILES,composite z-score
1,CC(C)CCN1CCc2nc(COc3ccccc3)c3c(c2C1)CO[C@@H](C)C3,0.0676
2,O=C(NN=C1C[C@@H](O)[C@@H](O)[C@@H]2[C@@H]3C(=O)N(Cc4ccccc4)C(=O)[C@@H]3CC[C@@H]12)OCc1ccccc1,-0.917
3,CO[C@@H]1COC(=O)[C@@H](C)COC(=O)[C@@H](C)NC(=O)CC=C[C@@H]1C,0.0411
4,CO[C@@H]1COC(=O)CC=C[C@@H](C)[C@@H]2C=C[C@H](O)[C@@H](COC(=O)CC=C[C@H]1C)O2,0.141
5,COC(=O)[C@@H]1CC[C@H](C)[C@@H](c2ccc(C)cc2)N1C(=O)c1ccc(C=NO[C@H](C)c2cn([C@H](CO)Cc3ccccc3)nn2)cc1,1.02
6,CCC=CCCC(OC(=O)c1ccc(Br)cc1)C1=CCCCC1=O (stereo unspecified),0.776
7,CO[C@H]1COC(=O)[C@@H](C)COC(=O)[C@H](COCc2ccccc2)NC(=O)CC=C[C@H]1C,-1.17
8,CCOC(=O)CCN1C(=O)[C@H]2[C@H]3[C@H](O)[C@H](O)CC(=NOCC(C)C)[C@H]3CC[C@H]2C1=O,-0.353
9,C#CCCCON=C1C[C@@H](O)[C@@H](O)[C@@H]2[C@@H]3C(=O)N(CC)C(=O)[C@@H]3CC[C@@H]12,0.771
10,CON=C1[C@H]2CCn3c(=O)n(-c4ccccc4)c(=O)n3[C@H]2[C@H](O)[C@@H]2O[C@H]12,0.689
11,CC(C)=CCCC(C)=CCON=C1C[C@@H](O)[C@@H](O)[C@@H]2[C@@H]3C(=O)N(C(C)(C)C)C(=O)[C@@H]3CC[C@@H]12,0.383
12,CC(C)(C)N1C(=O)[C@H]2[C@H]3[C@H](O)[C@H](O)CC(=O)[C@@H]3CC[C@H]2C1=O,0.0236
13,CC(=O)OC[C@H]1O[C@H](CC=NO[C@H](C)c2cn([C@H](CO)Cc3ccccc3)nn2)C=C[C@@H]1OC(C)=O,1.29
14,C=Cc1ccc([C@H]2N[C@H](C(=O)O)CC[C@@H]2C)cc1,-1.6
15,O=C(C=Cc1ccc2c(c1)OCO2)c1ccc(F)cc1,-0.21
16,C[C@@H]1CC[C@H]2C(=O)O[C@@H](Cc3ccccc3)CN2[C@H]1c1ccc(Br)cc1,1.06
17,C=CC1=C[C@H](O)[C@@H]2O[C@@H]2C12OCCCO2,0.372
18,CCN1C(=O)[C@H]2[C@H]3[C@H](O)[C@H](O)CC(=NO[C@@H](C)c4cn([C@H](CO)Cc5ccccc5)nn4)[C@@H]3CC[C@H]2C1=O,1.28

row,SMILES,composite z-score
1,CCOC(=O)[C@H](Cc1ccccc1)NC(=O)CCC1CC(OC(=O)NCc2ccc3c(c2)OCO3)CC2(CCCC(COC(=O)NCCC(C)C)O2)O1 (stereo partly specified),0.907
2,O=C1[C@H]2[C@H]3[C@H](O)[C@H](O)CC(=NOC[C@@H](O)COCc4ccco4)[C@H]3CC[C@H]2C(=O)N1C[C@@H]1CCCO1,0.293
3,CC(C)=NO[C@H](C)c1cn([C@H](CO)Cc2ccccc2)nn1,0.444
4,O=C1CCCC=C1C(O)CCCCBr (stereo unspecified),0.381
5,COC(=O)CC=C[C@@H](C)[C@@H](C=NOC[C@@H](O)[C@H]1O[C@@H]2OC(C)(C)O[C@@H]2[C@H]1O)NS(=O)(=O)c1ccc(C)cc1,0.524
6,CCOC(=O)[C@H](Cc1ccccc1)NC(=O)CCC1CC(OC(=O)NCCc2ccc(F)cc2)CC2(CCCC(COC(=O)NCc3ccccc3)O2)O1 (stereo partly specified),1.2
7,COC(=O)CC=C[C@@H](C)[C@@H](C=NOC(C)CN1CCCc2nc(C)c(C)cc21)OC (stereo partly specified),0.263
8,O=C1CCCC=C1C(O)CCOC(c1ccccc1)(c1ccccc1)c1ccccc1 (stereo unspecified),-1.52
9,C[C@@H]1C=CCC(=O)OC[C@H]2O[C@@H](C=C[C@@H]2O)[C@H](C)C=CCC(=O)OC1,-0.419
10,CO[C@@H]1C=CCC(=O)N[C@@H](C)C(=O)OC[C@@H](OC)[C@H](C)CCCC(=O)OC[C@H]1C,-0.248
11,Cc1ccc(S(=O)(=O)OC[C@H]2CN3[C@H](c4ccc(Br)cc4)[C@@H](C)CC[C@H]3C(=O)O2)cc1,0.893
12,CC(C)=CCCC(C)=CCON=C1C[C@@H](O)[C@@H](O)[C@@H]2[C@@H]3C(=O)N(C4CCCCC4)C(=O)[C@@H]3CC[C@@H]12,0.493
13,O=C1C=C[C@@H](O)[C@@H]2[C@@H]3C(=O)N(C[C@@H]4CCCO4)C(=O)[C@@H]3CC[C@@H]12,0.258
14,CCOC(=O)[C@H](CC(C)C)NC(=O)CCC1CC(OC(=O)NCc2cccc3ccccc23)CC2(CCCC(COC(=O)NCCCN3CCCC3=O)O2)O1 (stereo partly specified),1.29
15,Cc1ccc(S(=O)(=O)N[C@H]2COC(=O)CC=C[C@@H](C)COC(=O)CC=C[C@@H]2C)cc1,0.393
16,Cn1c(=O)n2n(c1=O)[C@H]1[C@H](O)[C@@H]3O[C@@H]3C(=O)[C@H]1CC2,0.327
17,O=C1C[C@@H](O)[C@@H](O)[C@@H]2[C@@H]3C(=O)N(C[C@@H]4CCCO4)C(=O)[C@@H]3CC[C@@H]12,0.666
18,COc1ccc(O[C@H]2C=C[C@@H](c3ccccc3)O[C@@H]2CON=C2[C@H]3CCn4c(=O)n(-c5ccccc5)c(=O)n4[C@H]3[C@H](O)[C@@H]3O[C@H]23)cc1,1.18

# Reference: PubChem BioAssay
